Test results as given in ChEMBL document CHEMBL4513216, “Probing the Open Global Health Chemical Diversity Library for Multistage-Active Starting Points for Next-Generation Antimalarials” (ACS Infect Dis, 2020).
Hit rate of the full screen: of about 69,000 compounds, about 8,600 (12%) showed an effect of 50% or more. This is one part of a sample in which strong results are shown more often than they occur.

What follows are compounds tested on Plasmodium berghei (assay: Screen against P. berghei liver stage (PbLuc), transformed with Luciferase, at 10uM). Details: tested at 10 uM.
Type: functional, HepG2

SMILES | INHIBITION
CNC(=O)Cc1ccc(-n2ccnc2-c2cccc(C(=O)O)c2)cc1 | 15.6%
CN1CCN(S(=O)(=O)c2cccc(S(=O)(=O)C3CCS(=O)(=O)C3)c2)CC1 (configuration not stated) | 46.7%
CC(C)CN1CCC2(CC1)CC(NS(C)(=O)=O)c1ccccc1O2 (configuration not stated) | 6.55%
CCC(O)CN1CCN(C(=O)c2cccc3[nH]ncc23)CC1 (configuration not stated) | -29.8%
Cc1nc(-c2nc(C(=O)NC3CC3)c3ccccn23)cn1C(C)C | 43%
CN1CCC(c2cccc(NCc3ccncc3)n2)CC1 | -2.09%
CN(C)S(=O)(=O)c1ccc(CNc2ccc(Cl)cn2)cc1 | 79.8%
CCS(=O)(=O)N1CCOC2(CCCN(c3cnccn3)C2)C1 (configuration not stated) | -7.59%
Cc1n[nH]c(C2CN(CC(=O)NCc3cccs3)CCO2)n1 (configuration not stated) | 8.9%
COc1ccc(CC(=O)NC2CCN(CC(F)F)CC2)cc1OC | 14.4%
CCC(C)(C)n1nnnc1C(c1cccs1)N1CCc2ccccc21 (configuration not stated) | 42.6%
CSCCN1CCN(c2nc(N)ncc2C)CC1 | 19.4%
Cc1cc(C)c(CNC(=O)N2CCN(c3ccccn3)CC2)c(=O)[nH]1 | 9.4%
CN1CCC(O)(CCNC(=O)[C@@]23CNC[C@@H]2CN(C2CCCC2)C3)CC1 | 62.9%
CN(C)CCCN(C)c1nccc(N2CCN[C@H]3CS(=O)(=O)C[C@H]32)n1 | 59.3%
O=C(c1ccoc1)N1CCC2(CCC(=O)N2Cc2ccncc2)CC1 | 43.8%
Cc1cccc(N2CCC3(CCCN(C(=O)c4cccnc4)C3)C2)n1 (configuration not stated) | -19.1%
CN(C)C(=O)CCS(=O)(=O)Cc1coc(-c2ccc(F)cc2)n1 | -23.4%
CCc1ncnc2c1CCN(C(=O)c1ccccn1)CC2 | -0.813%
Cc1nn(C)cc1CN(C)c1nccc(-c2cn(C)nc2C)n1 | 28%
COc1cc(N2CCC3(CCN(Cc4cccnc4)C3=O)C2)ncn1 (configuration not stated) | 91%
CCc1ccc(C(=O)N2CCN(CC(O)c3ccccc3)CC2)o1 (configuration not stated) | 37.9%

SMILES | INHIBITION
CC(=O)N1CC[C@H]2OCC[C@@H](C(=O)NCc3ccco3)[C@H]2C1 | 35.7%
Cc1noc(C)c1CNC(=O)N(C1CC1)C(C)c1ccco1 (configuration not stated) | 79.1%
O=C(Cc1cccs1)N1CCCCC1c1ccn2ccnc2n1 (configuration not stated) | 26.3%
CN1CCCN(C(=O)c2cccn2-c2ccc3c(c2)OCCO3)CC1 | 6.99%
O=C(CC1CC1)N1CCC(O)(CN2CCN(c3ccccc3)CC2)C1 (configuration not stated) | 17.4%
CC(C)c1nn(C)c(N2CCOCC2)c1CNCc1nncn1C | -18.9%
COc1ccc(C)cc1CC(=O)NC(CC(=O)O)c1ccc(F)cc1 (configuration not stated) | 58.3%
Cn1cc(CN2CC[C@@H]3[C@H]2CCC(=O)N3c2ccccc2)cn1 | -46.8%
Cc1ccc(OCC(O)CN2CCc3c(ncn3C3CC3)C2)cc1 (configuration not stated) | 58.5%
CC(C)CC(CO)NC(=O)NCc1csc(N(C)C)n1 (configuration not stated) | -5.1%
CC(=O)N1CCC(c2ccnc(Nc3cnccn3)n2)C1 (configuration not stated) | 50.6%
CCOc1ccc(C(=O)CCC(=O)NCc2csc(N)n2)cc1C | 56.1%
CNC(=O)c1cn[nH]c1C1(C)CCCN(Cc2ccccn2)C1 (configuration not stated) | 17.1%
Cc1cnn(C2CCCN(C(=O)c3ccc(Cn4ccnc4)cc3)C2)c1 (configuration not stated) | 16.9%
CCc1nc(C2CCCN2Cc2nnc(C3CC3)o2)no1 (configuration not stated) | -5%
Cc1nn(C)c(C)c1CN(C)CC1(O)CCCN(C)C1 (configuration not stated) | 5.18%
c1cnc(N2CCOCC3(CN(Cc4ccsc4)CCO3)C2)nc1 (configuration not stated) | -47.5%
CCc1cnc(C)nc1NCCC(=O)N1CCC(C)CC1 | -21.1%
CCOc1ccc(OCC(O)CN2CCN(S(C)(=O)=O)CC2)cc1 (configuration not stated) | -67.3%
Cn1cnc2c1CCN(Cc1c(Cl)ccc3cccnc13)C2 | -20.8%
CCc1ncnc2c1CCN(CCOC)CC2 | 32.5%
CC(C)S(=O)(=O)C(C)C(=O)NCc1ccccc1COc1ccccc1 (configuration not stated) | -4.12%

SMILES | INHIBITION
CC(C)Cn1nc(-c2ccc(C(=O)O)cc2)cc1-c1ccc(F)cc1 | 54.3%
CCCNC(=O)c1ccc(NC(=O)c2cccc(OCC)c2)cc1 | 23.5%
Fc1ccccc1CN1CCC[C@@H](Cn2nnc(-c3cccs3)n2)C1 | 22.62%
Cc1cccn2c(=O)cc(OC(=O)c3ccccc3Cl)nc12 | 26.7%
Cc1ccc(C(=O)N2CCCCC2CN(C)C)cc1 (configuration not stated) | 21.8%
CCN(C)S(=O)(=O)NCC1CCCN(Cc2ccccc2F)C1 (configuration not stated) | 1.74%
CS(=O)(=O)N1CCc2c(cccc2NC(=O)Nc2ccccn2)C1 | 19.2%
CCc1nc(C)c(C(=O)NCCn2nc3ccccn3c2=O)s1 | -11%
COc1ccc(C(=O)Nc2c(C)nc3cccc(C)n3c2=O)cc1 | 31.7%
O=C(C1CCS(=O)(=O)C1)N1CCN(c2cnccn2)CC1 (configuration not stated) | 16.7%
c1nc2c(c(NC3CCC3)n1)CCNCC2 | 17.2%
c1cc(-c2nnc3sc(CCN4CCCC4)nn23)ccn1 | 46.1%
Cn1nccc1CN1CCOC(c2cccc(Nc3ccccn3)n2)C1 (configuration not stated) | 78.6%
CNS(=O)(=O)c1ccc(CNC(=O)C2CCCO2)cc1 (configuration not stated) | 54.3%
CCCC(O)CN1CCC(=O)N(CCOC)Cc2ccccc21 (configuration not stated) | 6.34%
COc1ccccc1C(O)CNc1c(C#N)c(=O)n(C)c(=O)n1C (configuration not stated) | 46.2%
CN1CCCC1c1nnc2n1CCN(S(=O)(=O)c1ccccc1Cl)CC2 (configuration not stated) | -12.252%
CC(CNC(=O)Nc1cn[nH]c1)N1CCCC1 (configuration not stated) | -21.9%
COc1ccccc1C1(CNc2ncc(S(N)(=O)=O)s2)CC1 | -10.9%
O=C(Nc1cccc(N2CCOCC2)c1)N[C@H](CO)c1ccccc1 | 51.8%
Cc1nc(CN2C[C@@H]3CN(C(=O)NC(C)C)C[C@@H]3C2=O)cs1 | 11.3%
O=C(c1ccnc(C2CCNCC2)c1)N1CCCOCC1 | 42.6%

SMILES | INHIBITION
CO[C@H]1CC[C@H]2[C@H]1OCCN2C(=O)CC1=CCCCC1 | 32.5%
Cc1cccnc1NC(=O)c1ccc(F)c(S(=O)(=O)NC2CC2)c1 | 20.9%
O=C1CC(NS(=O)(=O)NCc2ccccc2)CN1c1ccccc1Cl (configuration not stated) | 55%
NC(=O)Cn1cc(NC(=O)N2CCSCC2)cn1 | -15%
Cc1nc(C2CCCN2CCCS(N)(=O)=O)no1 (configuration not stated) | 22.5%
Cc1ccc(C(N)c2cccc(S(C)(=O)=O)c2)cc1 (configuration not stated) | 38.7%
CCc1nnc2n1CCN(C(=O)c1cnc(-c3cccs3)s1)C2 | 19.3%
Cc1nccn1-c1cccc(N2CCC(OCC3CCCCO3)CC2)n1 (configuration not stated) | 95.9%
c1ccc(-n2cncn2)c(CNCCn2cccn2)c1 | -14.2%
CN(C)C(=O)CN1CCOCC2(CCN(CC3CCOCC3)CC2)C1 | 34.9%
COCCC(=O)N1CCc2c(CNc3ncccn3)cncc2C1 | 53.4%
Cc1nc(C)n(CC2CCCN2Cc2ncc(C(C)(C)C)o2)n1 (configuration not stated) | 63.5%
CCCC1(CO)CCCN(Cc2ncccn2)C1 (configuration not stated) | -36.5%
CCS(=O)(=O)N(C)c1ccc(C(=O)N2CCCC(C)C2)cc1 (configuration not stated) | 60.1%
CCN(CC)S(=O)(=O)c1csc(C(=O)N2CCC(C(N)=O)CC2)c1 | 49.9%
CN(C)c1cc(C(=O)N2CCCN(c3cccnn3)CC2)ccn1 | 38.7%
O=C(CCn1ccc2ccccc21)N1CCC(Nc2cccnn2)CC1 | -35.2%
COCCNC(=O)c1cc(-c2ccc3c(c2)CCO3)n[nH]1 | -18.9%
Cc1nn(-c2ccccc2)nc1C(=O)N1CCCC(n2cccn2)C1 (configuration not stated) | 17.4%
CC(C)N1CCC(CC(=O)NC[C@H]2CCc3ccccc3O2)CC1 | 7.4%
Cc1ncsc1-c1nc(CC2CCN(C)CC2)nn1Cc1ccccc1 | 47.5%
CCCSc1ncc(-c2nccn2CCC(N)=O)cn1 | 53.3%

SMILES | INHIBITION
Cc1cc(N2CCN(C(=O)Cc3ccc4c(c3)OCO4)CC2)cc(C)n1 | 52.2%
Cc1occc1C(=O)N1CCC(C(O)c2ccc(Cl)cc2)CC1 (configuration not stated) | -49.3%
Cc1nnc(NC(=O)CCc2c(C)nn3cnnc3c2C)s1 | 16.6%
O=C(C[C@@H]1COC[C@H]2CN(Cc3cccnc3)C[C@@H]12)NCC1CC1 | 54.4%
CNC(=O)NCC1CCC2(CCN(C(=O)c3cccnc3)CC2)CO1 (configuration not stated) | 41.2%
COc1ccc(-c2ccnc3nc(N4CCCC4)[nH]c(=O)c23)cc1OC | 40%
Cc1occc1C(=O)NCC1OCCc2cn(C)nc21 (configuration not stated) | -14.2%
COc1cccn(CC(=O)N2CCCC3(CCOCC3)C2)c1=O | 40.9%
CCOCCCn1c(NC(=O)c2cc(C)on2)nc2ccccc21 | 64.9%
CCOc1ccc(-c2nc(C(=O)NCC3CCOC3)cs2)cc1 (configuration not stated) | -16%
Cc1ccc(NC(=O)N(C)Cc2cnn(C)c2)cc1OCC(F)F | 52.7%
O=C(CC1CCN(c2cccnn2)CC1)Nc1cccnc1 | 21.1%
CSc1ncc(CN(C)C(C)c2cccnc2)cn1 (configuration not stated) | -1.33%
COc1cccc(N2CCN(Cc3cc(C)cc(F)c3)CC2=O)c1 | 11.3%
O=C(O)c1cc2c(nc1NCC1CC1)CCN(C1CCOC1)CC2 (configuration not stated) | 29.8%
CSCCC(Nc1nc(C)cc(C)n1)C(=O)NCC1CCOCC1 (configuration not stated) | 25.2%
Fc1cccc(CN2CCC[C@@H](Cn3nnc(-c4ccccn4)n3)C2)c1 | 40.1%
CCN(CC)S(=O)(=O)N1CCCC(c2ncc3c(n2)CCN(C)C3)C1 (configuration not stated) | 43.25%
CCN(CC)S(=O)(=O)N1CC[C@H](c2ccccc2)[C@@H]2[C@H]1CCCCN2C | 73.1%
